Rows were chosen to be rich in hits. Some 5.5% of all compounds tested hit in one or more screens of this group.
uPA generation: cell surface uPA generation inhibition; AID 540303; cell surface uPA generation assay, qHTS; Potency, µM (series often up to 38.3 µM), for inactives: at the top dose activity change, negative = inhibition, actives largely listed as inhibitors; actives 0.31% (n = 330,000); active means well fitted inhibition curve with a large enough effect; inconclusive means small, poorly fitted or top-dose-only effect; inactive means no such curve, though single readings can be large or run the other way; tested in mouse RAW 264.7 cells; further: on the % scale 0 is the no-effect control and ±100 the full control effect; nearly all actives have a fitted effect of over 55% in size
Mito fusion act: inhibitors of mitochondrial division or activators of mitochondrial fusion; S. cerevisiae fusion-defective mutant growth rescue, CellTiterGlo 48 h; Potency, µM (doses to about 46.1 µM), for inactives: at the top dose growth rescue (activation), usual class: activators; actives 0.23% (n = 320,000); AID 485298; further: % of control where 0% means no effect; nearly all actives have a fitted effect of over 45% in size
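Luminescent cell viability in 1536-well qHTS format served as the measure of rescued growth in ts fusion-mutant S. cerevisiae cultured on non-fermentable YPEG for 48 hours at 37C.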
Integrin act MD: integrin-mediated muscular dystrophy alleviation activation; Potency, µM (highest dose often 38.3 µM), for inactives: at the top dose activation, actives largely listed as activators; actives 0.064% (n = 350,000); alpha7betagal myoblasts, beta-gal FDG fluorescence, 48 h;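 further: 100% = response of the positive control SU9516; nearly all actives have a fitted effect of over 60% in size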
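alpha7betagal+/- myoblasts (passage 13, 250/well) treated 48 h at 37C with compounds at 1:260 dilution of DMSO stock. Lysed, then beta-galactosidase activity read as FDG fluorescence (ex 480/em 540) after 30 min, with pre-read for autofluorescence.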
RORgamma inh: inhibitors of mouse ROR gamma transcriptional activity; P51450; Drosophila S2 Gal4-RORgamma UAS-luciferase reporter, 20 h; Potency, µM (titrated, usually from 53.6 µM), without a hit: at the top dose activity change, negative = inhibition, most hits filed as inhibitors; actives 5.4% (n = 310,000); further: on the % scale 0 is the no-effect control and ±100 the full control effect; nearly all actives have a fitted effect of over 60% in size
Target sequence (P51450 whole entry, looked up, the tested form may be a part): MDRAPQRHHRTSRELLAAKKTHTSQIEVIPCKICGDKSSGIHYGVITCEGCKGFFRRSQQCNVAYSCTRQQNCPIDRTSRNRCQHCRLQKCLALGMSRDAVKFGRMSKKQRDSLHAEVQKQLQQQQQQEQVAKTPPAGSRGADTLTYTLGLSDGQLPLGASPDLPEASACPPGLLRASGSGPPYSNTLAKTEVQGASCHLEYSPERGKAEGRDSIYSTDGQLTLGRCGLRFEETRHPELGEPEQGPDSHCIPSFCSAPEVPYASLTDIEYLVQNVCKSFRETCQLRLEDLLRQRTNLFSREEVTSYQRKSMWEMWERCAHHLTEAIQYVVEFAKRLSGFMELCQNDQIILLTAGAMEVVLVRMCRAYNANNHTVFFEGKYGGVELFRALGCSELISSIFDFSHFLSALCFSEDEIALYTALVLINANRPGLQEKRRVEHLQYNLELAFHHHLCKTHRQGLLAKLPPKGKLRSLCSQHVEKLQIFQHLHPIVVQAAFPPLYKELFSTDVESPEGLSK
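ROR gamma transcriptional activity was tracked as Gal4-UAS luciferase output in stably transfected Drosophila Schneider cells, with compound added 1 hr before 700 uM copper sulfate induction and a 20 hr ambient-temperature incubation.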
Chronic BCR inh: inhibitors of chronic active B-cell receptor signaling; ABC-DLBCL IkBa-CBG/CBR reporter, luminescence ratio, 4 h; Potency, µM (series often up to 46.1 µM), for the others: at the top dose activity change, negative = inhibition, usual class: inhibitors; actives 0.05% (n = 340,000); AID 493014; active means well fitted inhibition curve with a large enough effect in the signal ratio, with a control signal flat, not every such curve was filed as active; inconclusive means small, poorly fitted or top-dose-only effect, or effect the other way, or a change in a side signal; the % refers to the signal ratio;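 further: plate controls were basal doxycycline-induced cells for no effect and cells given 10 µM MG132 for full effect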
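Compounds up to 46 uM were incubated four hours with TMD8 cells whose green CBG68 luciferase is fused to IkappaBalpha; red CBR luminescence normalised the signal, and concentration-effect curves were fitted to fusion, red and ratio data.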
Gal4-VP16 FLuc: inhibits Gal4-VP16 luciferase reporter, ROR gamma counter-screen. Drosophila S2 Gal4-VP16 UAS-luciferase, luminescence, 20 h. AID 2546. Potency, µM (top dose mostly 53.6 µM), for the others: at the top dose activity, negative = inhibition, actives largely listed as inhibitors. actives 3.5% (n = 310,000);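 further: Gal4-VP16 expression switched on by copper sulfate through the metallothionein promoter; on the % scale 0 is the no-effect control and ±100 the full control effect; nearly all actives have a fitted effect of over 50% in size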
* hit, by the source's call; [ ] = another dose, or the depositor's remark. Unless noted, the call rests on the fitted dose curve; in most records, active means well fitted curve in the direction sought with a large enough effect; inconclusive means small, poorly fitted or top-dose-only effect, or another doubt; inactive means no such curve, though single readings can be large; an effect the other way counts as inactive or inconclusive. Potency means the concentration at half of the fitted maximal effect.

How did COc1cccc(CS(=O)(=O)c2nnnn2-c2ccccc2)c1 do in these assays?
RORgamma inh: 7.08µM*; Gal4-VP16 FLuc: -28.0%

What do the screens show for `O=C(Nc1nccs1)c1ccc(Br)c(S(=O)(=O)N2CCOCC2)c1`?
uPA generation: 0.7%; Mito fusion act: -17.7%; Integrin act MD: 9.4%; RORgamma inh: 12.6µM*; Chronic BCR inh: 25.9%; Gal4-VP16 FLuc: inconclusive

What do the screens show for `CN1/C(=C\C(=O)CSc2cccc[n+]2[O-])C(C)(C)c2ccccc21`?
uPA generation: -7.8%; Mito fusion act: 3.9%; Integrin act MD: -34.5%; RORgamma inh: 7.08µM*; Chronic BCR inh: inconclusive; Gal4-VP16 FLuc: inconclusive

How did Cc1onc(-c2ccccc2Cl)c1C(=O)O/N=C(\N)c1ccccc1 do in these assays?
uPA generation: inconclusive; Mito fusion act: 3.1%; Integrin act MD: inconclusive; RORgamma inh: 14.1µM*; Chronic BCR inh: 0.5%; Gal4-VP16 FLuc: 6.31µM*

What do the screens show for `Cn1ccnc1C1CCCCN1Cc1nc(-c2ccc3c(c2)OCO3)no1` (stereo unspecified)?
uPA generation: 1.6%; Mito fusion act: -3.7%; Integrin act MD: -2.1%; RORgamma inh: inconclusive; Chronic BCR inh: -5.6%; Gal4-VP16 FLuc: -10.5%

Results for O=C(C=Cc1ccc(Cl)s1)c1ccc(Cl)s1 ?
uPA generation: 4.4%; Integrin act MD: 19.4%

How did Cc1ccc(C)c(S(=O)(=O)N2CCN(C(=O)CCCc3c[nH]c4ccccc34)CC2)c1 do in these assays?
uPA generation: -1.9%; Mito fusion act: inconclusive; Integrin act MD: -51.3%; Chronic BCR inh: 0.1%

How did Cc1ccc(Cc2cnc(NC(=O)c3ccco3)s2)cc1 do in these assays?
uPA generation: inconclusive; Mito fusion act: 15.0%; Integrin act MD: 7.8%; RORgamma inh: inconclusive; Chronic BCR inh: inconclusive; Gal4-VP16 FLuc: 5.62µM*

Results for Cc1cc2sc3ccc(C#CC4(O)CCCCC4)cc3c(=O)c2cc1C ?
uPA generation: 10µM*; Integrin act MD: 21.7%

How did O=C(COC(=O)c1ccc2[nH]c3c(c2c1)CCCC3)Nc1ccccc1Cl do in these assays?
uPA generation: 2.4%; Mito fusion act: -4.3%; Integrin act MD: -2.9%; RORgamma inh: 3.0%; Chronic BCR inh: 4.1%; Gal4-VP16 FLuc: -9.7%

Results for CN1CCN(C2=Cc3ccccc3Sc3cc(F)c(F)cc32)CC1 ?
uPA generation: 4.0%; Mito fusion act: -22.4%; Integrin act MD: -66.4%; RORgamma inh: 7.94µM*; Chronic BCR inh: -5.8%; Gal4-VP16 FLuc: 7.94µM*

How did Cc1ccc(NC(=O)CSCC(=O)Nc2ccccc2N2CCCCC2)cc1 do in these assays?
uPA generation: -7.1%; Mito fusion act: inconclusive; Integrin act MD: -9.2%; Chronic BCR inh: 11.3%

Results for Fc1ccc(/C=C\c2nccc3c2[nH]c2ccccc23)cc1 ?
uPA generation: -10.9%; Mito fusion act: 2.7%; Integrin act MD: -43.0%; RORgamma inh: 1.78µM*; Chronic BCR inh: inconclusive; Gal4-VP16 FLuc: inconclusive

What do the screens show for `O=C(CSCCO)Nc1ccc(C2CCCCC2)cc1`?
Mito fusion act: 3.0%; Integrin act MD: -37.4%; RORgamma inh: 0.0%; Chronic BCR inh: -16.6%; Gal4-VP16 FLuc: 5.62µM*

What do the screens show for `CCOc1cc(/C=N/NC(N)=O)cc(Br)c1OCc1ccccc1`?
uPA generation: 1.5%; Mito fusion act: -0.7%; Integrin act MD: inconclusive; RORgamma inh: -12.4%; Chronic BCR inh: -0.7%; Gal4-VP16 FLuc: -5.4%

Results for CCOc1cc(/C=N/NC(N)=S)cc(Br)c1OCc1ccccc1C ?
uPA generation: -12.4%; Mito fusion act: 20.0%; Integrin act MD: -29.3%; RORgamma inh: 0.794µM*; Chronic BCR inh: inconclusive; Gal4-VP16 FLuc: 2.51µM*

Results for Cc1ccccc1Nc1nc(-c2sc(NC(=O)c3cccc(Cl)c3)nc2C)cs1 ?
Mito fusion act: -0.5%; RORgamma inh: 12.6µM*; Chronic BCR inh: inconclusive; Gal4-VP16 FLuc: inconclusive

How did Cc1nc(-c2ccc(Cl)cc2)sc1C1(C)CC(c2cccc([N+](=O)[O-])c2)=NO1 (stereo unspecified) do in these assays?
uPA generation: 4.8%; Mito fusion act: 8.4%; Integrin act MD: 5.4%; RORgamma inh: -0.2%; Chronic BCR inh: inconclusive; Gal4-VP16 FLuc: 22.2%

How did COCCN=c1scc(-c2ccco2)n1/N=C/c1ccc(O)c(O)c1O do in these assays?
uPA generation: -3.7%; Mito fusion act: 1.0%; Integrin act MD: 0.0%; RORgamma inh: inconclusive; Chronic BCR inh: 5.9%; Gal4-VP16 FLuc: -1.2%

What do the screens show for `Cc1ccc(CN2C(=O)N/C(=C\c3ccc(N4CCOCC4)cc3)C2=O)cc1`?
uPA generation: -1.2%; Mito fusion act: 0.3%; Integrin act MD: -4.2%; RORgamma inh: -72.5%; Chronic BCR inh: inconclusive; Gal4-VP16 FLuc: 11.2µM*

Results for COc1ccc(-c2nc3ccccn3c2CN2CCN(c3ccccc3F)CC2)cc1 ?
uPA generation: 4.9%; Mito fusion act: 0.5%; Integrin act MD: 3.3%; RORgamma inh: -39.2%; Chronic BCR inh: -11.4%; Gal4-VP16 FLuc: -9.7%

Results for CSc1ccc(Cc2ccc(Cl)cc2Cl)nn1 ?
uPA generation: -2.0%; Mito fusion act: 0.7%; Integrin act MD: -5.7%; RORgamma inh: 14.0%; Chronic BCR inh: 4.1%; Gal4-VP16 FLuc: -2.3%

Results for COc1ccc(NC(=S)NC(=O)Cc2ccccc2)c(OC)c1 ?
uPA generation: 6.1%; Mito fusion act: -9.4%; Integrin act MD: 0.0%; RORgamma inh: 14.1µM*; Chronic BCR inh: -1.2%; Gal4-VP16 FLuc: 11.2µM*

What do the screens show for `CCOC(=O)C1=C(C)NC(=S)NC1c1ccc(C)s1` (stereo unspecified)?
uPA generation: -1.0%; Mito fusion act: -2.5%; Integrin act MD: 8.0%; RORgamma inh: 8.91µM*; Chronic BCR inh: -5.0%; Gal4-VP16 FLuc: inconclusive

How did CC(=O)Nc1ccc(NC(=O)c2cc(=O)c3cc(C)c(C)cc3o2)cc1 do in these assays?
uPA generation: 1.4%; Mito fusion act: 2.7%; Integrin act MD: 22.8%; RORgamma inh: -18.0%; Chronic BCR inh: 1.2%; Gal4-VP16 FLuc: 6.9%

Results for COCCNC(=O)COC(=O)c1cccnc1SC ?
uPA generation: 2.3%; Mito fusion act: -4.4%; Integrin act MD: 6.2%; RORgamma inh: -1.1%; Chronic BCR inh: 0.6%; Gal4-VP16 FLuc: -3.5%

Results for NNC(=O)c1ccc2nc(-c3ccc(Br)cc3)cn2c1 ?
uPA generation: -4.9%; Mito fusion act: -1.0%; Integrin act MD: 0.0%; RORgamma inh: 11.2µM*; Chronic BCR inh: 0.2%; Gal4-VP16 FLuc: inconclusive

How did CCCCn1c(NCc2ccccn2)nc2ccccc21 do in these assays?
Mito fusion act: -2.5%; Integrin act MD: 5.4%[7.66 µM]; RORgamma inh: 7.08µM*; Chronic BCR inh: 3.1%; Gal4-VP16 FLuc: 12.6µM*

Results for CC(C)(C)C1(O)CC(C(F)(F)F)=NN1C(=O)Cc1ccc([N+](=O)[O-])cc1 (stereo unspecified) ?
uPA generation: 6.6%; Mito fusion act: 4.0%; Integrin act MD: 15.3%; RORgamma inh: inconclusive; Chronic BCR inh: 1.0%; Gal4-VP16 FLuc: -7.7%
